Rows were chosen to be rich in hits. Some 1.4% of all compounds tested hit in one or more screens of this group.
GLD-1 RNA inh: GLD-1-TGE RNA interaction inhibition (C. elegans). Q17339. purified GLD-1 + fluorescein TGE RNA, fluorescence polarization. inhibition, % at 5.96 µM. actives 0.44% (n = 320,000). AID 2280;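 active means percent inhibition above a per-plate cutoff, the plate mean of test compounds plus 3 SD, cut at about 30% in these data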;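 further: 0% = DMSO wells with GLD-1 and probe and 100% = wells lacking GLD-1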
MEX-5 binding: C. elegans MEX-5 TCR-2 RNA binding activity | activity score (negative = inhibition of binding), % at 10 µM | actives 0.38% (n = 300,000) | Q9XUB2 | MEX-5/FITC-TCR2 RNA binding, fluorescence polarization; active compounds read low;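 active means inhibition past about -25% in most replicates, and total fluorescence under double the plate's negative control median, limit read from the data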;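 further: 0% = DMSO and -100% = 5 µM competing unlabeled TCR2 RNA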
E coli Lon inh: inhibitors of E. coli Lon protease. actives 0.42% (n = 360,000). inhibition, % at 7.94 µM. P0A9M0. purified E. coli Lon protease, fluorescence polarization; in the data active means inhibition above about 13%, passing the limit was not always enough;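 further: 0% = enzyme with probe and DMSO and 100% = no enzyme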
BCLXL inh: inhibitors of human Bcl-xL; GST-Bcl-xL / FITC-Bim BH3 peptide fluorescence polarization; inhibition, % at 10.9 µM; Q07817; actives 0.7% (n = 320,000);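 active means inhibition above the mean of all tested compounds plus 3 SD, cutoff set per campaign, cut at about 30% in these data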;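 further: 0% = DMSO wells and 100% = unlabeled Bim-BH3 peptide competitor; inhibitors lower millipolarization by displacing the labeled peptide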
MCL1 BIM primary: inhibitors of human MCL1 binding to BIM-BH3 peptide | Q07820 | GST-MCL1 / FITC-Bim-BH3 fluorescence polarization | inhibition, % at 10.9 µM | actives 0.68% (n = 320,000) | AID 2057;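 active means inhibition above the mean inhibition of all tested compounds plus 3 SD, set per campaign, cut at about 40% in these data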;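 further: 0% = DMSO wells and 100% = unlabeled Bim-BH3 peptide control; higher means more loss of mP so more displacement of Bim peptide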
eLon confirm: confirmation of E. coli Lon protease inhibitors | shares compounds with E coli Lon inh | purified E. coli Lon, fluorescence polarization | inhibition, % at 7.94 µM | actives 31% (n = 1,400) | AID 602230; in the data active means inhibition above about 16%;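 further: 0% = enzyme with probe and DMSO and 100% = no enzyme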
The depositor's hits bear a star.

For O=C(c1ccccc1F)N1CCCC(N2CCN(Cc3ccc4c(c3)OCO4)CC2)C1 (stereo unspecified) the results were E coli Lon inh -6.
For CC(C)(C)OC(=O)C[C@@H]1C/C=C\C[C@H](CC(=O)NCCO)C(=O)N2CCC[C@H]2COC1=O the results were GLD-1 RNA inh 10, E coli Lon inh 111* and eLon confirm -7.
Screening CCOC(=O)C1=C(C)NC2=C(C(=O)CC(C)(C)C2)C1c1cccc(C)n1 (stereo unspecified) returned GLD-1 RNA inh 5, MEX-5 binding -1, E coli Lon inh 1, BCLXL inh 3 and MCL1 BIM primary 2.
For O=c1[nH]cnc2sc3c(c12)CCN(Cc1ccccc1)C3 the results were GLD-1 RNA inh 10, MEX-5 binding 11, E coli Lon inh 25*, BCLXL inh 33*, MCL1 BIM primary 35 and eLon confirm 11.
For NC(Cc1ccc(C(F)(F)F)cc1)c1csc(NC(=O)NCCc2ccccc2)n1 (stereo unspecified) the results were E coli Lon inh 11.
O=C(Cc1cccs1)NCCn1ccc2ccccc21 was read as GLD-1 RNA inh -6, MEX-5 binding 3, E coli Lon inh 19*, BCLXL inh -5, MCL1 BIM primary 2 and eLon confirm -5.
Screening Cc1cc2cc(CNS(=O)(=O)c3ccc4ccccc4c3)ccc2n1C returned GLD-1 RNA inh 12, MEX-5 binding 0, E coli Lon inh 16*, BCLXL inh 8, MCL1 BIM primary 1 and eLon confirm 12.
`COc1ccc(CCN2C(=O)CC(N3CCN(S(=O)(=O)c4ccccc4)CC3)C2=O)cc1` (stereo unspecified) gave GLD-1 RNA inh -1, MEX-5 binding -2, E coli Lon inh 12*, BCLXL inh 6, MCL1 BIM primary 8 and eLon confirm -8.
`COc1ccc(C(=O)Nc2ccc(S(=O)(=O)Nc3ncccn3)cc2)cc1OC` gave GLD-1 RNA inh 1, MEX-5 binding 1, E coli Lon inh 21*, BCLXL inh 0, MCL1 BIM primary -4 and eLon confirm 9.
For C=CCN1C(=O)/C(=C2/Sc3ccc(OC)cc3N2C)SC1=Nc1ccccc1 the results were GLD-1 RNA inh 1, MEX-5 binding -1, E coli Lon inh -4, BCLXL inh 6 and MCL1 BIM primary 2.
For Oc1c(C=NCc2ccccc2)sc2ccccc12 the results were GLD-1 RNA inh 3, MEX-5 binding -1, E coli Lon inh 6, BCLXL inh 6 and MCL1 BIM primary 10.
`CCOC(=O)C(C)Sc1nnc(Cc2cc(=O)[nH]c(=O)[nH]2)n1-c1ccc(Cl)cc1` (stereo unspecified) gave GLD-1 RNA inh 24, MEX-5 binding -5, E coli Lon inh 24*, BCLXL inh 18, MCL1 BIM primary 12 and eLon confirm 8.
`C[C@@]12CCC3[C@@](CCC4[C@@]3(C)CCC[C@@]4(C)C(=O)N3CCCCC3)(CC1=O)C2` (stereo partly specified) gave GLD-1 RNA inh 8, E coli Lon inh 28*, BCLXL inh 2, MCL1 BIM primary 0 and eLon confirm 7.
For Cc1cc[n+](-c2[nH]c(=O)sc2/C=N/N=C(\[O-])c2ccccc2)cc1C the results were MEX-5 binding inconclusive, E coli Lon inh 68* and eLon confirm 125*.
CCC(C)(C)C1CCC2(CC1)NC(=O)N(CC(=O)N1CCN(c3ccccc3OC)CC1)C2=O (stereo unspecified) was read as E coli Lon inh -3.
Screening CC1(C)CC(=O)C(C=Nc2cc(C(=O)c3ccccc3)ccc2N)=C(O)C1 returned GLD-1 RNA inh 4, MEX-5 binding -15, E coli Lon inh -17, BCLXL inh -5 and MCL1 BIM primary -24.
`COc1ccccc1-c1nc2n(n1)C(c1ccc(Cl)cc1)C(C(N)=O)=C(C)N2` (stereo unspecified) gave GLD-1 RNA inh 3, MEX-5 binding 2, E coli Lon inh 16*, BCLXL inh 9, MCL1 BIM primary 11 and eLon confirm -8.
Screening O=C1CC(/C=C/c2ccc([N+](=O)[O-])cc2)=Nc2ccccc2N1 returned GLD-1 RNA inh -1, E coli Lon inh 4, BCLXL inh 0 and MCL1 BIM primary 2.
Screening COc1cccc(NC(=O)CN(C)C(=O)Cc2n[nH]c(=O)c3ccccc23)c1 returned GLD-1 RNA inh 1, E coli Lon inh 19*, BCLXL inh 4, MCL1 BIM primary 2 and eLon confirm -6.
Screening O=C(Cc1cccs1)Nc1nnc(CCc2ccccc2)s1 returned GLD-1 RNA inh 4, MEX-5 binding 0, E coli Lon inh -6, BCLXL inh 0 and MCL1 BIM primary 5.
COc1ccc(NC(=O)N2c3ccc(OC)cc3C(C)=CC2(C)C)cc1 was read as GLD-1 RNA inh 16, MEX-5 binding 1, E coli Lon inh -1, BCLXL inh 11 and MCL1 BIM primary 0.
For O=C1C2C3c4ccccc4C(c4ccccc43)C2C(=O)N1Cc1ccco1 (stereo unspecified) the results were GLD-1 RNA inh 3, MEX-5 binding -1, E coli Lon inh 20*, BCLXL inh 4, MCL1 BIM primary 7 and eLon confirm 4.
